We go through seven sequences from paper PMC8384837, “Expanding the binding specificity for RNA recognition by a PUF domain”.

Holding throughout (experiment): yeast three-hybrid, YBZ-1, SC-Leu-His + 0.5 mM 3-AT, 4 days
Holding throughout (settings): tags: N-Gal4 AD-HA kept; label: inside an RPR1-promoter hybrid RNA with tandem MS2 sites; ssRNA

In one assay the target is PUM1 PUF domain R7-GRR (Homo sapiens, UniProt Q14671 828-1176, S1079G;N1080R;E1083R). Put shortly: (§1)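 Repeat regions from input (SC-Leu) and selection (SC-Leu-His + 0.5 mM 3-AT) plates were PCR-amplified and Illumina-sequenced after four days of growth. The cells were strain YBZ-1 with a LexA–MS2 coat fusion and a HIS3 reporter, co-expressing Pumilio-1 PUF domain libraries and matching RNA elements from a centromeric plasmid. The interaction score is the log change in variant frequency from input to selection, taken in log2 with a pseudocount of 1 for absent variants.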

A further assay deals with PUM1 PUF domain R7-GSK (Homo sapiens, UniProt Q14671 828-1176, S1079G;N1080S;E1083K). Put shortly: as §1
Sequence of PUM1 PUF domain R7-GSK (Q14671 828-1176 S1079G/N1080S/E1083K): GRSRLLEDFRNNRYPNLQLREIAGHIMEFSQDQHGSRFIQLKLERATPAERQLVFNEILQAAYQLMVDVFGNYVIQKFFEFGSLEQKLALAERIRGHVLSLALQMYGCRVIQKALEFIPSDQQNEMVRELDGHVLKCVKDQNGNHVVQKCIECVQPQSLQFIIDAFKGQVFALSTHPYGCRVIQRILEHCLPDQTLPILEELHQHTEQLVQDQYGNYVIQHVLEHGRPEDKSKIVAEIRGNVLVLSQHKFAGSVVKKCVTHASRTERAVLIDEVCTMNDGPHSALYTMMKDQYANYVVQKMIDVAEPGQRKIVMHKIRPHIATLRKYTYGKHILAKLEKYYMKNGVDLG
The next assay addresses PUM1 PUF domain R1-RSV (Homo sapiens, UniProt Q14671 828-1176, S863R;R864S;Q867V). Summed up:
as §1

In the next assay the target is PUM1 PUF domain R1-KLM (Homo sapiens, UniProt Q14671 828-1176, S863K;R864L;Q867M). Put shortly: as §1
Sequence of PUM1 PUF domain R1-KLM (Q14671 828-1176 S863K/R864L/Q867M): as the sequence (Q14671 828-1176 S1079G/N1080S/E1083K) above, with S36K, R37L, Q40M, G252S, S253N, K256E counted along it
Another assay addresses PUM1 PUF domain R1-GLQ (Homo sapiens, UniProt Q14671 828-1176, S863G;R864L). Put shortly: as §1
The next assay addresses PUM1 PUF domain R5-RHH (Homo sapiens, UniProt Q14671 828-1176, C1007R;R1008H;Q1011H). Summed up:
as §1

The target in another assay is PUM1 PUF domain R5-SAP (Homo sapiens, UniProt Q14671 828-1176, C1007S;R1008A;Q1011P). Summed up: as §1
Sequence of PUM1 PUF domain R5-SAP (Q14671 828-1176 C1007S/R1008A/Q1011P): as the sequence (Q14671 828-1176 S1079G/N1080S/E1083K) above, with C180S, R181A, Q184P, G252S, S253N, K256E counted along it
The next assay concerns the target PUM1 PUF domain R4-LNA (Homo sapiens, UniProt Q14671 828-1176, N971L;H972N;Q975A). Put shortly:
as §1

Sequence of PUM1 PUF domain R5-RHH (Q14671 828-1176 C1007R/R1008H/Q1011H): as the sequence (Q14671 828-1176 S1079G/N1080S/E1083K) above, with C180R, R181H, Q184H, G252S, S253N, K256E counted along it

As for “GGCUAGAACUAGUGGAUCCCCCGGCGCCCGGCGGCUCGAGCCCGGGUAAGUCUAAAUAGUCUGCAUGCCGCCGGGCGCCAUGCCUGCAGGUCGACUCUAGAAAACAUG”, the binding signal in the assay with PUM1 PUF domain R7-GRR is 2.81 log2 enrichment (interaction score).

Take “GGCUAGAACUAGUGGAUCCCCCGGCGCCCGGCGGCUCGAGCCCGGGUAAGUUUAAAUAGUCUGCAUGCCGCCGGGCGCCAUGCCUGCAGGUCGACUCUAGAAAACAUG”: the binding signal with PUM1 PUF domain R7-GRR was 5.06 log2 enrichment (interaction score); with PUM1 PUF domain R7-GSK, 4.61 log2 enrichment (interaction score).

With “GGCUAGAACUAGUGGAUCCCCCGGCGCCCGGCGGCUCGAGCCCGGGUAAGUGUAAAUCGUCUGCAUGCCGCCGGGCGCCAUGCCUGCAGGUCGACUCUAGAAAACAUG”, the binding signal with PUM1 PUF domain R1-RSV is 3.6 log2 enrichment (interaction score); with PUM1 PUF domain R1-KLM, 3.89 log2 enrichment (interaction score).

For the sequence “GGCUAGAACUAGUGGAUCCCCCGGCGCCCGGCGGCUCGAGCCCGGGUAAGUGUAAAUUGUCUGCAUGCCGCCGGGCGCCAUGCCUGCAGGUCGACUCUAGAAAACAUG”, the binding signal in the assay with PUM1 PUF domain R1-RSV is 2.17 log2 enrichment (interaction score); with PUM1 PUF domain R1-GLQ, 2.93 log2 enrichment (interaction score).

Consider “GGCUAGAACUAGUGGAUCCCCCGGCGCCCGGCGGCUCGAGCCCGGGUAAGUGUGAAUAGUCUGCAUGCCGCCGGGCGCCAUGCCUGCAGGUCGACUCUAGAAAACAUG”, for which the results for the binding signal with PUM1 PUF domain R5-RHH and with PUM1 PUF domain R5-SAP were 3.25 log2 enrichment (interaction score) and 3.23 log2 enrichment (interaction score), respectively.

Turning to “GGCUAGAACUAGUGGAUCCCCCGGCGCCCGGCGGCUCGAGCCCGGGUAAGUGUAUAUAGUCUGCAUGCCGCCGGGCGCCAUGCCUGCAGGUCGACUCUAGAAAACAUG”, the binding signal in the assay with PUM1 PUF domain R4-LNA is 2.84 log2 enrichment (interaction score).

As for “GGCUAGAACUAGUGGAUCCCCCGGCGCCCGGCGGCUCGAGCCCGGGUAAGUGUAAAUGGUCUGCAUGCCGCCGGGCGCCAUGCCUGCAGGUCGACUCUAGAAAACAUG”, the binding signal with PUM1 PUF domain R1-KLM was 0.59 log2 enrichment (interaction score).
